Consider six compounds from PubChem BioAssay.

One test deals with Albumin (Bos taurus) (UniProt P02769). The test can be described thus: bovine serum albumin binders on microarray, profiling panel, artefact control for SMM control protein annotation, biochemical, small-molecule microarray, Alexa647 label, 635/667 nm fluorescence (AID 1118).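 Note: score merges 667 nm emission intensity and signal-to-noise per printed compound spot.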 The settings on record: BSA-A647 binding, fluorescence 635 nm, higher = more signal.
Test [1] is described as follows: small-molecule microarray binders of probe aXIP, primary screen, biochemical, NeuroSMM set, 635/667 nm fluorescence (AID 1119).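 Note: probe is the protein aXip251-270 applied at 1 µg/mL to compound-printed slides; binding of probe to printed compounds measured as 667 nm fluorescence plus signal to noise.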 Conditions: higher = more signal, called active from +8 up or from −8 down.
Test [2] can be described thus: small-molecule binders of probe aNOTCH3, primary screen, biochemical, small-molecule microarray, 635/667 nm fluorescence (AID 1120).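 Note: probe is a biotin-tagged antibody raised against NOTCH3 rather than NOTCH3 protein; score merges spot fluorescence near 667 nm with spot signal to noise.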 Conditions: higher = more signal.
Test [3] can be described thus: small-molecule binders of probe aNOTCH2, primary screen, biochemical, small-molecule microarray, 635/667 nm fluorescence (AID 1121).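 Note: score merges feature fluorescence read at 667 nm with its signal to noise.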 Conditions: higher = more signal.
Test [4] deals with Carbonic anhydrase 2 (Homo sapiens) (UniProt P00918). The experiment in a line: CAII small-molecule binders, profiling panel, biochemical, small-molecule microarray, Alexa647-labelled CAII (AID 1122). Conditions: CAII-A647 binding fluorescence, higher = more signal.
A short description of test [5]: COS7 lysate on small-molecule microarray, probe aHis, 635 nm (AID 1123).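 Note: z-score combines 667nm fluorescence intensity with signal-to-noise per printed compound spot.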 Conditions: COS7 cell lysate, fluorescence, higher = more signal.
The nature of test [6]: compound binding in COS7 lysate, probe aLAP1, primary screen, cell lysate, small-molecule microarray (AID 1124).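 Note: lysate comes from COS7 cells expressing LAP1 and is applied at 0.3 µg/mL; score merges spot fluorescence near 667 nm with signal-to-noise over triplicate slides.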 The settings on record: probe aLAP1, fluorescence, higher = more signal.
The next test has as its system Sam68 (KHDRBS1). The test can be described thus: Sam68 small-molecule binders, primary screen, biochemical, small-molecule microarray, 635 nm fluorescence (AID 1125).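 Note: score merges 667 nm channel intensity with signal to noise over triplicate slides.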 Conditions: small-molecule microarray binding, higher = more signal.
For test [7], the system named is Chordin-like protein 2 (CHRDL2). The experiment in a line: CHRDL2 small-molecule binders, primary screen, biochemical, small-molecule microarray, 635 nm fluorescence (AID 1126).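 Note: printed compound slides probed with Chrdl2 protein at 4 µg/mL for 1 h at 4 C; score merges 667 nm emission intensity with signal to noise over three replicate slides.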 The settings on record: small-molecule microarray binding, fluorescence 635 nm; higher = more signal.
Test [8] deals with Concanavalin-A (Canavalia ensiformis) (UniProt P02866). The test can be described thus: ConA small-molecule binders, primary screen, artefact control for SMM control protein annotation, biochemical, small-molecule microarray, Alexa647 label, 635 nm (AID 1127).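 Note: z combines 667 nm emission intensity with signal-to-noise across three replicate slides.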 The settings on record: ConA-A647 binding fluorescence, higher = more signal.
The nature of test [9]: anti-His antibody binders, primary screen, artefact control for SMM control protein annotation, biochemical, small-molecule microarray, 635 nm fluorescence (AID 1128).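 Note: score merges feature fluorescence with signal-to-noise for each printed compound spot.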 The settings on record: anti-His Alexa647 antibody binding, higher = more signal.
Test [10] relates to Human papillomavirus type 1a E7 protein (residues 1-88). The experiment in a line: HPV1a E7 small-molecule binders, primary screen, biochemical, small-molecule microarray, residues 1-88, 635 nm (AID 1129). Conditions: small-molecule microarray binding, fluorescence 635 nm; higher = more signal.
Test [11] deals with Focal adhesion kinase 1 (Homo sapiens) (UniProt Q05397). The experiment in a line: small-molecule microarray binders of FAK, primary screen, biochemical, 635/667 nm fluorescence, BSA, DTT (AID 1130).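 Note: composite of spot emission at 667 nm and signal to noise over triplicate slides.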 The settings on record: PTK2 binding, 635 nm fluorescence, higher = more signal.
The test system of test [12] is Fibrinogen (Alexa647-labelled). The test can be described thus: fibrinogen binders on compound microarrays, profiling panel, artefact control for SMM control-protein annotation, biochemical, small-molecule microarray, 635/667 nm fluorescence (AID 1131).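 Note: z-score merges 667 nm fluorescence with per-spot signal-to-noise over triplicate slides.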 Conditions: fibrinogen-A647 binding fluorescence, higher = more signal.
Test [13] concerns the target Follistatin (Homo sapiens) (UniProt P19883). The test can be described thus: follistatin binders on small-molecule microarrays, primary screen, biochemical, small-molecule microarray, 635/667 nm fluorescence (AID 1132). Conditions: FST binding, 635 nm fluorescence, higher = more signal.
The target in test [14] is Fibroblast growth factor 2 (Homo sapiens) (UniProt P09038). The test can be described thus: FGF2 binders on small-molecule microarrays, primary screen, biochemical, small-molecule microarray, 635/667 nm fluorescence (AID 1133). Conditions: small-molecule microarray binding, FGF2, fluorescence 635/667; higher = more signal.
A short description of test [15]: mitochondrial membrane potential change in A549 cells, profiling panel, cell-based, JC-1 fluorescence, basal, 24 h, 100 nL (AID 1138).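 Note: A549 lung adenocarcinoma cells under basal conditions with no added stimulus; test concentration not given here.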 Conditions: higher = more signal.
The next test relates to Lefty1. The experiment in a line: Lefty1 binders on small-molecule microarrays, primary screen, biochemical, small-molecule microarray, 635/667 nm fluorescence (AID 1139). Conditions: small-molecule microarray binding, fluorescence 635/667; higher = more signal.
In test [16] the test system is wheat germ agglutinin (Triticum aestivum), Alexa647-labelled. The test can be described thus: wheat germ agglutinin binders on compound microarrays, profiling panel, artefact control for SMM control-protein annotation, biochemical, small-molecule microarray, 635/667 nm fluorescence (AID 1140).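 Note: score merges 667 nm feature emission with signal to noise over triplicate slides.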 Conditions: WGA-A647 binding, 635 nm fluorescence, higher = more signal.
For test [17], the target named is Luciferin 4-monooxygenase (Photinus pyralis) (UniProt P08659). The test can be described thus: firefly luciferase enzyme inhibitors, primary screen, biochemical, luminescence, purified enzyme, 2006 set (AID 1141).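 Note: cell-free assay with purified firefly luciferase at 100 ng per well in PBS; test concentration not given here.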 The settings on record: SteadyGlo luminescence, 30 min, higher = more signal, called active from +8 up or from −8 down.

SMILES strings stand for the structures. Active and inactive are the calls of the source.

Chain of Focal adhesion kinase 1 (Homo sapiens) (Q05397 whole entry, looked up): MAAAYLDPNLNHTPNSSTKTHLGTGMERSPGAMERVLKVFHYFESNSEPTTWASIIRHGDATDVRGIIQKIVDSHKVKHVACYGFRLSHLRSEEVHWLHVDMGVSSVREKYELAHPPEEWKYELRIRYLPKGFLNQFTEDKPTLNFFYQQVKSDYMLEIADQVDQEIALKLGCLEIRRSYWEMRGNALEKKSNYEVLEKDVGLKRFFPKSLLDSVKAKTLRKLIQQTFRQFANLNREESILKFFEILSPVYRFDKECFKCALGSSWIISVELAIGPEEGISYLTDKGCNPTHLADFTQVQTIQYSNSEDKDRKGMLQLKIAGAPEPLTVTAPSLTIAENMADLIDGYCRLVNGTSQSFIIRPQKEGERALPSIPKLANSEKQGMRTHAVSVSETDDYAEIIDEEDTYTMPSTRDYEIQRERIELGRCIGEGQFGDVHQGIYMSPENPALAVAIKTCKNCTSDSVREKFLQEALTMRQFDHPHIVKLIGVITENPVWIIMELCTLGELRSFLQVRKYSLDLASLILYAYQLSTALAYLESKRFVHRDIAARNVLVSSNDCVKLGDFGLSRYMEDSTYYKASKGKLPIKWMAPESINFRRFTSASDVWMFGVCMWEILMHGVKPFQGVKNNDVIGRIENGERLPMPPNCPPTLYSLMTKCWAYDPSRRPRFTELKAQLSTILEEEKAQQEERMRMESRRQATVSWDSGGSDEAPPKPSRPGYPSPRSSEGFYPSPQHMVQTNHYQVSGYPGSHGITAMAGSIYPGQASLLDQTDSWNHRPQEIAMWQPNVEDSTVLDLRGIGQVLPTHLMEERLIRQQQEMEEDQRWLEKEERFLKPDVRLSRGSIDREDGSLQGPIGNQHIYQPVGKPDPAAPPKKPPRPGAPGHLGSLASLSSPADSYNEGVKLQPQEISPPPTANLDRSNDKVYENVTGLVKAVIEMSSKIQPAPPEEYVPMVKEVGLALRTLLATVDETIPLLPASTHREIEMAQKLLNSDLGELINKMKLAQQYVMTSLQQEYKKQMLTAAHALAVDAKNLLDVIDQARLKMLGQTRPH
Chain of Concanavalin-A (Canavalia ensiformis) (P02866 whole entry, looked up): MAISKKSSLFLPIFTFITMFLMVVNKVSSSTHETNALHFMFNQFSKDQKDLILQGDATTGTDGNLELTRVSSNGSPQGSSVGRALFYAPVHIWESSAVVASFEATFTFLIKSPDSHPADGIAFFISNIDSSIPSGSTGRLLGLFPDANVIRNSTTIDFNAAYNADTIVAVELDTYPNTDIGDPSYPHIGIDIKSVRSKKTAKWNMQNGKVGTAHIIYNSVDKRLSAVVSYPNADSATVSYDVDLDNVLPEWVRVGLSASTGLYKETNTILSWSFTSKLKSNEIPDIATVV
Chain of Luciferin 4-monooxygenase (Photinus pyralis) (P08659 whole entry, looked up): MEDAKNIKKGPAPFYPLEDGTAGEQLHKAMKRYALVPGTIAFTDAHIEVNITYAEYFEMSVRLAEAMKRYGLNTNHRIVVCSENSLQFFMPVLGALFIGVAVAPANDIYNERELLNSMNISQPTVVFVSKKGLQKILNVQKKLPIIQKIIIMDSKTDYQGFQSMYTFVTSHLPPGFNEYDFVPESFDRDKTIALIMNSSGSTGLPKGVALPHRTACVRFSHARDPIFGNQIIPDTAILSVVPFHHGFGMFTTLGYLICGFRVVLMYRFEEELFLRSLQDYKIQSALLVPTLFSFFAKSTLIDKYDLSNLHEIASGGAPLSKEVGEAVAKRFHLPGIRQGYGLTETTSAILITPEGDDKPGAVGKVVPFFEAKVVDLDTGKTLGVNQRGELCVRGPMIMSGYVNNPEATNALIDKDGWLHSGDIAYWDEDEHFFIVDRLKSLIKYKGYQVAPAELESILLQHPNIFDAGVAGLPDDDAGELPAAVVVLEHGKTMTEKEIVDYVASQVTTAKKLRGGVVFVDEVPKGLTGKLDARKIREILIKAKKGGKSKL
Chain of Albumin (Bos taurus) (P02769 whole entry, looked up): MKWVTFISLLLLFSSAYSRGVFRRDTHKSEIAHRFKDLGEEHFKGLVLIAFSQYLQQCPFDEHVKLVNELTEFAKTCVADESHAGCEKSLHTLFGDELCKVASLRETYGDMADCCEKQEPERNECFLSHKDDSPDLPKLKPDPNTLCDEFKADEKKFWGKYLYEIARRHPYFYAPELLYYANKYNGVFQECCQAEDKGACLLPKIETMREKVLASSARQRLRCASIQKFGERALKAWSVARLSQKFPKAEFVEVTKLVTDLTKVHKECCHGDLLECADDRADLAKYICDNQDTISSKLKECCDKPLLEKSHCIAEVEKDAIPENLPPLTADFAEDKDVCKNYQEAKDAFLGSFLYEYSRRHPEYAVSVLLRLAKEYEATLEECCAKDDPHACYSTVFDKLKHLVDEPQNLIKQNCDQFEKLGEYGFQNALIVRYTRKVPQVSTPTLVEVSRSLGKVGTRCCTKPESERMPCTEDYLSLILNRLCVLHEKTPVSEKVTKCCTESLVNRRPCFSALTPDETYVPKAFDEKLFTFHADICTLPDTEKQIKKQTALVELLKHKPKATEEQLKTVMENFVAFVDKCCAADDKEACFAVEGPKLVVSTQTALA
Chain of Follistatin (Homo sapiens) (P19883 whole entry, looked up): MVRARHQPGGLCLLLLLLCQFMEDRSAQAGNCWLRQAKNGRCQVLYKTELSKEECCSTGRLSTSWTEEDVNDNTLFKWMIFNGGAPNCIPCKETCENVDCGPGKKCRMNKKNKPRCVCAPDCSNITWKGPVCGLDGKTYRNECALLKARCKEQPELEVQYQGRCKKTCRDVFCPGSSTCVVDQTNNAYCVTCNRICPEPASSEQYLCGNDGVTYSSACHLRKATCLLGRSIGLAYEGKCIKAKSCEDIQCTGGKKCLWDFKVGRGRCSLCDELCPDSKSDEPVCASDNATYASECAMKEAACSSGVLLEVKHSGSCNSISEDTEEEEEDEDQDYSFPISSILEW
Chain of Fibroblast growth factor 2 (Homo sapiens) (P09038 whole entry, looked up): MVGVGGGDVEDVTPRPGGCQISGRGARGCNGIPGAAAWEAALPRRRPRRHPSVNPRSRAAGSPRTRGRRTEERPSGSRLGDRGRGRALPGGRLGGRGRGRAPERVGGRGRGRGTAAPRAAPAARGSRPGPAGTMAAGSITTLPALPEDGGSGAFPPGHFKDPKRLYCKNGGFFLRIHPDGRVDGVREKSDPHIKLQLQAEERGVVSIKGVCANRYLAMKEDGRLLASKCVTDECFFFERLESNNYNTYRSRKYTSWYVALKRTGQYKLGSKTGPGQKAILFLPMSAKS

For the compound `COc1ccc(CCNC(=O)[C@@]2(Sc3ccc(C)cc3)CC(=O)N(Cc3ccccc3)[C@@H]2c2ccc(CO)cc2I)cc1`, the composite z-score in the test with Albumin (Bos taurus) was -0.605; in test [2], -0.289; in test [3] it was -0.2; in test [4] it was 0.377; in [5] it was 0.666; in test [6], 2.03. Also, the composite z-score with Sam68 (KHDRBS1) is 0.247; in test [7], -0.974; in [8], 0.508; in [9] it was 1.06; in [10], 0.408; in [11], 0.0363. The composite z-score in test [12] was -0.718; in [13] it was -0.168; in test [14], -0.662; in the test on Lefty1, -0.89; in test [16] it was -0.0265. Also, the composite Z-score in test [1] was -0.224 (inactive). Besides, the z-score in [15] is 2.51; in test [17] it was -0.707 (inactive).

In the case of `C=C(C1=CCN(S(=O)(=O)c2ccc(C)cc2)C1)[C@@H](OC(C)=O)[C@@H]1CCCN1S(=O)(=O)c1ccccc1[N+](=O)[O-]`, the composite z-score was -1.41 in the test with Albumin (Bos taurus); -0.127 in [2]; -0.194 in test [3]; 0.139 in test [4]; 0.586 in [5]; -0.273 in [6]. In addition, the composite z-score in the test with Sam68 (KHDRBS1) is -0.339; in test [7] it was -0.486; in [8] it was -1.53; in test [9], 0.0491; in [10], 0.128; in [11], 0.137. Also, the composite z-score was -1.38 in test [12]; -0.273 in test [13]; -0.343 in test [14]; -0.0118 in the test with Lefty1; -1.42 in [16]. In [1], the composite Z-score is -0.0256 (inactive). The z-score is 1.7 in test [15] and -1.35 (inactive) in test [17].

As to `CC(C)(C)OC(=O)CC[C@]1(C(=O)NCc2ccccc2)COC(c2ccc(OCCCO)cc2)=N1`, the composite z-score with Albumin (Bos taurus) turned out to be 0.875; in test [2] it was 0.0128; in test [3] it was 0.0377; in [4] it was 0.673; in [5], 2.41; in [6], 1.49. The composite z-score was 1.25 in the test on Sam68 (KHDRBS1); -1.45 in [7]; 0.255 in test [8]; -0.518 in [9]; 1.25 in [10]; 0.444 in test [11]. The composite z-score is 0.694 in test [12]; -0.0444 in test [13]; -1.04 in test [14]; -0.986 in the test on Lefty1; 1.33 in test [16]. For the same compound, in [1], the composite Z-score was 0.603 (inactive). Also, the z-score in [15] is 0.695; in test [17] it was -0.714 (inactive).

Turning to `C#CCN1C(C(=O)OCC)OC[C@H]1c1ccccc1` (stereo not given in full), the composite z-score with Albumin (Bos taurus) is -0.0202; in [2], -0.128; in test [3] it was -0.0861; in [4], -0.0406; in [5], 4.71; in test [6], 0.847. The composite z-score in the test with Sam68 (KHDRBS1) is 0.487; in [7], 0.602; in [8], 0.303; in [9], 0.264; in test [10] it was -0.334; in [11] it was 5.01. In addition, the composite z-score in [12] is 0.559; in test [13], 0.552; in test [14], 0.469; with Lefty1 it was 0.732; in test [16], 0.299. In test [1], the composite Z-score was 0.369 (inactive). Besides, the z-score in test [15] was 0.833; in test [17] it was -0.547 (inactive).

With `O=C(N1CCCCC1)[C@@]1(Cc2ccccc2)N=C(c2ccc(OCCCO)cc2)O[C@H]1c1ccccc1`, the composite z-score in the test with Albumin (Bos taurus) is 0.955; in [2] it was 0.214; in test [3], 0.308; in test [4], 0.797; in test [5], 3; in test [6], 0.849. Also, the composite z-score in the test with Sam68 (KHDRBS1) was 1.23; in test [7] it was -1.34; in test [8] it was 1.11; in test [9], 2.02; in test [10], 1.07; in [11] it was 1.42. Besides, the composite z-score in test [12] is 0.124; in [13], 0.622; in [14], -0.12; in the test with Lefty1, -0.341; in test [16] it was 1.07. Also, the composite Z-score in test [1] was 0.0926 (inactive). Also, the z-score was -0.741 in [15] and -1.52 (inactive) in test [17].

With `CCOC(=O)C[C@H]1[C@H](OC(=O)c2ccc(-c3ccccc3)cc2)[C@@H](NC(=O)C2CCCCC2)c2cc(OCCCO)ccc2N1C(=O)c1ccc2ccccc2n1`, the composite z-score in the test with Albumin (Bos taurus) is 0.821; in [2] it was 0.0179; in test [3], 0.0055; in test [4], -0.252; in test [5] it was 0.915; in [6], 0.243. The composite z-score is 1.3 in the test with Sam68 (KHDRBS1); -0.625 in test [7]; 0.814 in test [8]; 0.549 in test [9]; 1.14 in test [10]; 0.347 in [11]. For the same compound, the composite z-score in test [12] was 0.433; in test [13], 0.349; in test [14], -0.243; with Lefty1 it was 0.0309; in test [16], 0.388. For the same compound, the composite Z-score in test [1] is -0.0871 (inactive). For the same compound, the z-score is 1.14 in [15] and -0.784 (inactive) in test [17].
